DAX1 inh-1 – inhibitors of human orphan nuclear receptor DAX1 (NR0B1); 340,000 tested, 0.99% active; P51843; HEK293 Gal4-DAX1 luciferase reporter, luminescence; inhibition, % at 6.75 µM;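 active = inhibition above the mean over all tested compounds plus 3 SD, cut at about 4.2% in these data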;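 also: 0% = DAX1-transfected cells with DMSO and 100% = empty-vector control cells with DMSO; inhibition shows as a rise in luminescence from relieved DAX1 repression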
Target sequence (P51843 207-470 limits assumed): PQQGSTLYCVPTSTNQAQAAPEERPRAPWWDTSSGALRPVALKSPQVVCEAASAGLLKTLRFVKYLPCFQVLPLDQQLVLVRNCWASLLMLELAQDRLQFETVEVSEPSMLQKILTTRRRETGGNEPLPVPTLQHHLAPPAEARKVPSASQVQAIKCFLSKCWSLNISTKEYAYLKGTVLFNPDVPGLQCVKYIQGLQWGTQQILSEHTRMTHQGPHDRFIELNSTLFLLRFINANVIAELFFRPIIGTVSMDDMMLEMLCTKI
DAX1 inh-2 – blocks DAX1 repression of SF-1 activated StAR promoter | HEK293T StAR-luciferase reporter, SF-1/DAX-1 repression relief | inhibition, % at 6.8 µM | 370,000 tested, 1.1% active | AID 652010;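 active = inhibition above the mean over all tested compounds plus 3 SD, cut at about 3.6% in these data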;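 also: 0% = DAX-1 cells with DMSO and 100% = cells lacking DAX-1 with DMSO; higher inhibition means more luminescence from relief of DAX-1 repression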
hcDAF12 agonist – activates DAF-12 receptor from parasite H. contortus; HEK293 hcDAF-12 lit1-tk-luc reporter, luminescence; 0% DMSO, 100% Δ7-dafachronic acid; activation, % at 6.8 µM; 370,000 tested, 1.4% active; AID 652067;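 active = activation above the mean of all tested compounds plus 3 SD, cut at about 5.5% in these data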;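 also: 100% = response to 3 µM Δ7-dafachronic acid high control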
AHR act – human AHR activation; P35869; AHR-responsive luciferase reporter cells, luminescence; activation, % at 5 µM; 320,000 tested, 2.5% active; in the data active = activation above about 47%;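 also: 0% = vehicle wells and 100% = reference agonist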
hgDAF-12 ag – activates the H. glycines DAF-12 receptor ligand-binding domain. activation, % at 6.8 µM. 370,000 tested, 1.8% active. HEK293 GAL4-hgDAF12 UAS-luciferase reporter, agonist luminescence; normalized to butyrate control;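 active = activation above a cutoff set at the mean of all screened compounds plus 3 SD, cut at about 10% in these data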;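 also: 0% = DMSO wells and 100% = sodium butyrate wells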
ssDAF-12 act – S. stercoralis DAF-12 activation, primary screen; activation, % at 6.8 µM; HEK293 ssDAF-12/GRIP1 lit1-tk-luc reporter, luminescence; % of 3 µM dafachronic acid response; 370,000 tested, 1% active;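 active = activation above the mean over all tested compounds plus 3 SD, cut at about 0.9% in these data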;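 also: 0% = DMSO-only wells and 100% = 3 µM delta7-dafachronic acid wells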
Numbers without * were called inactive. Shown are actives, neighbours in structure and some others; about 5.7% of the full set was active somewhere.

How did Cn1c(=O)c2c(SCC(=O)Nc3nccs3)nc(C3CC3)nc2n(C)c1=O do in these assays?
DAX1 inh-1: 3; DAX1 inh-2: 0; hcDAF12 agonist: 0; AHR act: 1; hgDAF-12 ag: 0; ssDAF-12 act: -1

What do the screens show for `Clc1cccc(CSc2nnc(-c3c[nH]c4ccccc34)o2)c1`?
DAX1 inh-1: 0; DAX1 inh-2: -1; hcDAF12 agonist: -1; AHR act: 52*; hgDAF-12 ag: 2; ssDAF-12 act: -1

Results for O=C(COC(=O)c1ccc(F)cc1F)Nc1ccc2c(c1)OCO2 ?
DAX1 inh-1: 1; DAX1 inh-2: 2; hcDAF12 agonist: 3; hgDAF-12 ag: -4; ssDAF-12 act: -1

How did Cc1c(C(C)(C)C)s/c(=N/S(=O)(=O)c2ccccc2)n1C do in these assays?
DAX1 inh-1: -1; DAX1 inh-2: 0; hcDAF12 agonist: -2; AHR act: 8; hgDAF-12 ag: -2; ssDAF-12 act: 0

Results for CC(=O)c1ccc(N2CCN(C(=O)c3cccs3)CC2)c(F)c1 ?
DAX1 inh-1: 2; DAX1 inh-2: 0; hcDAF12 agonist: -1; AHR act: 7; hgDAF-12 ag: 2; ssDAF-12 act: -1

What do the screens show for `O=[N+]([O-])CC(c1ccccc1)c1c[nH]c2ccccc12` (centres undefined)?
DAX1 inh-2: 0; hcDAF12 agonist: 3; AHR act: 6; hgDAF-12 ag: 0; ssDAF-12 act: 1.1*

Results for COc1ccc(NC(=O)Nc2ccc3c(c2)OCO3)c(C)c1 ?
DAX1 inh-1: 1; DAX1 inh-2: 4.4*; hcDAF12 agonist: 1; AHR act: 67*; hgDAF-12 ag: 9; ssDAF-12 act: -1

What do the screens show for `Cc1c(C(=O)Nc2nccs2)oc2ccc(F)cc12`?
DAX1 inh-1: 2; DAX1 inh-2: 2; hcDAF12 agonist: 6.3*; AHR act: 40; hgDAF-12 ag: 9; ssDAF-12 act: 1.6*

How did Cc1cc(C(C)(C)C)ccc1OCCn1ccnc1 do in these assays?
DAX1 inh-1: -1; DAX1 inh-2: -1; hcDAF12 agonist: -2; AHR act: 50*; hgDAF-12 ag: -3; ssDAF-12 act: -1

How did CCn1nc(NC(=O)C2CCCO2)c2cc3cc(C)ccc3nc21 (centres undefined) do in these assays?
DAX1 inh-1: 2; DAX1 inh-2: 1; hcDAF12 agonist: 2; AHR act: 67*; hgDAF-12 ag: 7; ssDAF-12 act: 0

What do the screens show for `Cc1nnc2ccc(-c3ccc(NC(=O)c4ccco4)cc3)nn12`?
DAX1 inh-1: 1; DAX1 inh-2: 0; hcDAF12 agonist: -1; AHR act: -5; hgDAF-12 ag: -1; ssDAF-12 act: -2

What do the screens show for `CSc1ccc(/C=N/NC(=O)CNc2ccc3ccccc3c2)cc1`?
DAX1 inh-1: 0; DAX1 inh-2: -1; hcDAF12 agonist: 5; AHR act: 68*; hgDAF-12 ag: 3; ssDAF-12 act: 0

How did Cc1ccc(O)c(-c2cc(-c3ccccc3C)[nH]n2)c1 do in these assays?
DAX1 inh-1: 0; DAX1 inh-2: 0; hcDAF12 agonist: 1; hgDAF-12 ag: 7; ssDAF-12 act: 0

How did O=C(COc1cccc2cccnc12)NNC(=S)Nc1ccccc1 do in these assays?
AHR act: 3

How did O=C(Nc1cccc2nsnc12)c1ccc(-c2cccc(Cl)c2)o1 do in these assays?
DAX1 inh-1: 1; DAX1 inh-2: -1; hcDAF12 agonist: 3; AHR act: 52*; hgDAF-12 ag: -1; ssDAF-12 act: -1

What do the screens show for `COc1ccc(C(=O)c2[nH]c(N)c(C(=O)NCCc3c[nH]c4ccccc34)c2-c2ccc(C(F)(F)F)cc2)cc1`?
DAX1 inh-2: 0; hcDAF12 agonist: 5; hgDAF-12 ag: 5; ssDAF-12 act: 1.9*

Results for Cc1ccc(OCCC(=O)OCC(=O)Nc2cc(C)nn2-c2ccccc2)cc1 ?
DAX1 inh-1: 1; DAX1 inh-2: -1; hcDAF12 agonist: -1; AHR act: -3; hgDAF-12 ag: -3; ssDAF-12 act: 0

Results for COc1cc(N/C(N)=N/c2nc(C)cc(C)n2)c(OC)cc1Cl ?
DAX1 inh-1: 0; DAX1 inh-2: -1; hcDAF12 agonist: -3; AHR act: 54*; hgDAF-12 ag: -2; ssDAF-12 act: -2
